Results as given in PubChem BioAssay (Tox21).
Records with an inconclusive call do not appear. The source made the active and inactive calls. Unless noted, calls come from the whole dose curve; as a rule, active = well fitted curve in the direction sought with a large enough effect in the repeat runs; inconclusive = weak or mixed curves; inactive = no such curve, though single readings can be large; an effect the other way counts as inactive or inconclusive.

Legend:
[1] = molecular target: Peroxisome proliferator-activated receptor delta (Homo sapiens) (UniProt Q03181); test: qHTS assay to identify small molecule agonists of the peroxisome proliferator-activated receptor delta (PPARd) signaling pathway (AID 743212; calls by dose curve)
How it was run: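 Beta-lactamase reporter read by fluorescence (LiveBLAzer B/G FRET, 2 h, room temperature). Test agents, in DMSO, incubated at 37 C with PPARd-bla HEK293H cells.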

[2] = qHTS assay to identify small molecule antagonists of the peroxisome proliferator-activated receptor delta (PPARd) signaling pathway - cell viability counter screen (AID 743213); note: nearly all actives have a fitted effect of over 50% in size
How it was run: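 Agonist-stimulated (L165041, 300 nM final) HEK293H PPARd UAS-bla cells are exposed to compounds for 17 h at 37 C, and ATP-based luminescence (CellTiter-Glo) from the same wells reports cytotoxicity.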

[3] = molecular target: Peroxisome proliferator-activated receptor delta (Homo sapiens) (UniProt Q03181); test: qHTS assay to identify small molecule antagonists of the peroxisome proliferator-activated receptor delta (PPARd) signaling pathway (AID 743215; active = well fitted inhibition curve with a large enough effect in the signal ratio in the repeat runs, not every such curve was filed as active; the % refers to the signal ratio; note: series mostly up to about 62 µM)
How it was run: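 HEK293H GeneBLAzer PPARd UAS-bla reporter cells; cpd + L165041 300 nM final, 17 h 37 C; LiveBLAzer B/G FRET substrate 2 h RT; fluorescence intensity read-out. Antagonist mode.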

[4] = qHTS assay to identify small molecule antagonists of the farnesoid-X-receptor (FXR) signaling pathway - cell viability counter screen (AID 743221; active = well fitted cell-killing curve with a large enough effect in the repeat runs, not every such curve was filed as active; note: nearly all actives have a fitted effect of over 50% in size)
How it was run: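 Luminescence from CellTiter-Glo measures cytotoxicity in GeneBLAzer FXR-UAS-bla HEK 293T cells. Cells were exposed to compounds with 50 uM chenodeoxycholic acid (final) for 16 h at 37 C, in wells also used for the reporter readout.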

[5] = molecular target: Vitamin D3 receptor (Homo sapiens) (UniProt P11473); test: qHTS assay to identify small molecule agonists of the vitamin D receptor (VDR) signaling pathway (AID 743222; calls by dose curve)
How it was run: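 Beta-lactamase reporter readout (LiveBLAzer B/G FRET, 2 h RT) in VDR-bla cells after 16 h compound treatment at 37C, 5% CO2; cells pre-incubated 4 h before pin transfer of DMSO solutions.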

[6] = molecular target: Vitamin D3 receptor (Homo sapiens) (UniProt P11473); test: qHTS assay to identify small molecule antagonists of the vitamin D receptor (VDR) signaling pathway (AID 743223; active = well fitted inhibition curve with a large enough effect in the signal ratio in the repeat runs, not every such curve was filed as active; the % refers to the signal ratio)
How it was run: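 Antagonist mode uses 1alpha,25-dihydroxyvitamin D3 at 3 nM final as stimulus. VDR-bla cells receive compounds in DMSO, incubate 16 h at 37C, then a beta-lactamase FRET substrate for 2 h at room temperature before fluorescence measurement.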

[7] = qHTS assay to identify small molecule agonists of the vitamin D receptor (VDR) signaling pathway - cell viability counter screen (AID 743224); note: series mostly up to about 63 µM; nearly all actives have a fitted effect of over 50% in size
How it was run: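 Cytotoxicity counter screen: VDR-bla cells, 16 h compound exposure at 37C, 5% CO2; CellTiter-Glo luminescence, 30 min RT, same wells as bla read.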

[8] = qHTS assay to identify small molecule agonists of the NFkB signaling pathway - cell viability counter screen (AID 1159515; calls by dose curve; note: series mostly up to about 61 µM; nearly all actives have a fitted effect of over 55% in size)
How it was run: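 ME-180 NFkB-bla cells, 2,000/well; overnight attach; compound 5 hr, 37 C/5% CO2; LiveBLAzer substrate 1.5 hr RT; then CellTiter-Glo in same wells, 30 min RT, luminescence read.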

[9] = qHTS assay to identify small molecule agonists of the endoplasmic reticulum stress response signaling pathway (AID 1159516; active = well fitted activation curve with a large enough effect in the signal ratio in the repeat runs, not every such curve was filed as active; the % refers to the signal ratio)
How it was run: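 HeLa ESRE-bla reporter line; cpd 5 h, 37 C/5% CO2; LiveBLAzer B/G FRET substrate 2 h RT; ex 405, em 460/530 nm.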

[10] = molecular target: Nuclear receptor ROR-gamma (Homo sapiens) (UniProt P51449); test: qHTS assay to identify small molecule antagonists of the retinoid-related orphan receptor gamma (ROR-gamma) signaling pathway (AID 1159521;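 note: CHO cells with doxycycline inducible ROR-gamma driving an RORE luciferase reporter; top concentration of the series differs between compounds; nearly all actives have a fitted effect of over 50% in size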)
How it was run: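 CHO Tet-on RORγ, RORE-luc reporter. Cpd 2 h pre-incubation, then dox hyclate 1 uM final, 16 h, 37 C/5% CO2. ONE-Glo luminescence; decrease = antagonist.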

[11] = qHTS assay to identify small molecule agonists of the AP-1 signaling pathway - cell viability counter screen (AID 1159525; calls by dose curve; note: nearly all actives have a fitted effect of over 55% in size)
How it was run: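 Each titration point was normalised to DMSO and tetra n-octyl ammonium bromide controls. The read was Cell Titer Glo luminescence after 30 min at RT, following 5 h compound exposure of ME-180 AP-1-bla cells at 37 °C.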

[12] = qHTS assay to identify small molecule agonists of the AP-1 signaling pathway (AID 1159526; calls by dose curve)
[13] = molecular target: Retinoic acid receptor RXR-alpha (Homo sapiens) (UniProt P19793); test: qHTS assay to identify small molecule agonists of the RXR signaling pathway (AID 1159527; calls by dose curve; note: nearly all actives have a fitted effect of over 35% in size)
How it was run: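 Read-out: beta-lactamase FRET ratio (405 nm excitation, 460 and 530 nm emission) after 2 hr substrate loading at room temperature. Cells were RXR-alpha-UAS-bla HEK 293T treated with compounds for 16 hr in 2% charcoal-stripped FBS medium.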

[14] = qHTS assay to identify small molecule agonists of the RXR signaling pathway - cell viability counter screen (AID 1159529)
How it was run: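 HEK 293T RXRa-bla cells, 2% CS-FBS; 5 h settle; cpd 16 h 37 C, 5% CO2; CellTiter-Glo 30 min RT, luminescence. Tetraoctyl ammonium bromide as positive control.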

[15] = molecular target: Bile acid receptor (Homo sapiens) (UniProt Q96RI1); test: qHTS assay to identify small molecule antagonists of the farnesoid-X-receptor (FXR) signaling pathway (AID 743217; active = well fitted inhibition curve with a large enough effect in the signal ratio in the repeat runs, not every such curve was filed as active; the % refers to the signal ratio)
How it was run: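 Read-out: beta-lactamase FRET fluorescence (LiveBLAzer B/G substrate, 2 h, room temperature) in GeneBLAzer FXR-UAS-bla HEK 293T cells. Compounds were co-dosed with 50 uM chenodeoxycholic acid (final) and incubated 16 h at 37 °C.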

[16] = qHTS assay to identify small molecule agonists of the farnesoid-X-receptor (FXR) signaling pathway - cell viability counter screen (AID 743218); note: nearly all actives have a fitted effect of over 45% in size
How it was run: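 Luminescence from CellTiter-Glo, read after 30 min at RT, reports viability of GeneBLAzer FXR-UAS-bla HEK 293T cells treated 16 h with compounds in the wells used for the beta-lactamase reporter.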

[17] = molecular target: Bile acid receptor (Homo sapiens) (UniProt Q96RI1); test: qHTS assay to identify small molecule agonists of the farnesoid-X-receptor (FXR) signaling pathway (AID 743220; active = well fitted activation curve with a large enough effect in the signal ratio in the repeat runs, not every such curve was filed as active; the % refers to the signal ratio)
How it was run: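 FXR-UAS-bla HEK 293T cells carrying a UAS-driven beta-lactamase reporter were plated for 5 h at 37C/5% CO2, then exposed to DMSO-dissolved Tox21 10K compounds for 16 h at 37C. A LiveBLAzer B/G FRET substrate was loaded for 2 h at room temperature before fluorescence reading.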

[18] = qHTS assay to identify small molecule antagonists of the retinoid-related orphan receptor gamma (ROR-gamma) signaling pathway - cell viability counter screen (AID 1159520); note: nearly all actives have a fitted effect of over 50% in size
How it was run: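 Tet-on ROR gamma CHO cells (1,000/well) were plated 4 hr, given compounds in DMSO for 2 hr at 37 C, then induced with 1 uM final doxycycline for 16 hr. Viability was read as ATP by CellTiter-Glo luminescence after 30 min.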

[19] = qHTS assay to identify small molecule antagonists of the vitamin D receptor (VDR) signaling pathway - cell viability counter screen (AID 743225); note: nearly all actives have a fitted effect of over 50% in size
How it was run: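 Read-out: CellTiter-Glo luminescence measured 30 min after reagent addition at room temperature. Cells were VDR-bla HEK 293T exposed 16 h at 37C, 5% CO2, to compound with 3 nM final calcitriol agonist.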

Measured: Potency

Bile acid receptor (Homo sapiens), sequence (Q96RI1 whole entry, looked up): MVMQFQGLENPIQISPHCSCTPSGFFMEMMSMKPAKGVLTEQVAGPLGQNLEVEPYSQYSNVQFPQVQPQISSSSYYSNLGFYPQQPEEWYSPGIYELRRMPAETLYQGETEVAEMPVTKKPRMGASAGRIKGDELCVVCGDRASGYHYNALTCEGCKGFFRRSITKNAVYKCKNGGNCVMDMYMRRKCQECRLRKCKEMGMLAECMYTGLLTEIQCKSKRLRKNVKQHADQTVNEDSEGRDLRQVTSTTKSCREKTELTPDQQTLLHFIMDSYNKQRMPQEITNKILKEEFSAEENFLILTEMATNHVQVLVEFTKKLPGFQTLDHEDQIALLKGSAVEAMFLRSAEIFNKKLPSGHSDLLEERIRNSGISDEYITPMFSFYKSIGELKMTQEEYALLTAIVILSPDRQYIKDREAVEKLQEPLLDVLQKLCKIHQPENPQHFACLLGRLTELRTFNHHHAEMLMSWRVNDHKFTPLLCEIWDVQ
Peroxisome proliferator-activated receptor delta (Homo sapiens), sequence (Q03181 whole entry, looked up): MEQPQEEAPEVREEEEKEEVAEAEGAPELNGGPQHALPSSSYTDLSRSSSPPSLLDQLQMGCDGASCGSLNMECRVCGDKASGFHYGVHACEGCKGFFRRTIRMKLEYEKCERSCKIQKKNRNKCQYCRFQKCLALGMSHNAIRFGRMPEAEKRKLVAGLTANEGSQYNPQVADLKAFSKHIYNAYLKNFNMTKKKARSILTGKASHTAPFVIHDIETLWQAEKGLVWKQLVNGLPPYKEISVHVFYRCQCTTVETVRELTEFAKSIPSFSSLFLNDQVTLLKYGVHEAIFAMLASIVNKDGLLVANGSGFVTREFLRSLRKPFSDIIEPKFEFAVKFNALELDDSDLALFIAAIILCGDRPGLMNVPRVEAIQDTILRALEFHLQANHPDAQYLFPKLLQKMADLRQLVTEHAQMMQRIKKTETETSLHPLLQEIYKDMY
Vitamin D3 receptor (Homo sapiens), sequence (P11473 whole entry, looked up): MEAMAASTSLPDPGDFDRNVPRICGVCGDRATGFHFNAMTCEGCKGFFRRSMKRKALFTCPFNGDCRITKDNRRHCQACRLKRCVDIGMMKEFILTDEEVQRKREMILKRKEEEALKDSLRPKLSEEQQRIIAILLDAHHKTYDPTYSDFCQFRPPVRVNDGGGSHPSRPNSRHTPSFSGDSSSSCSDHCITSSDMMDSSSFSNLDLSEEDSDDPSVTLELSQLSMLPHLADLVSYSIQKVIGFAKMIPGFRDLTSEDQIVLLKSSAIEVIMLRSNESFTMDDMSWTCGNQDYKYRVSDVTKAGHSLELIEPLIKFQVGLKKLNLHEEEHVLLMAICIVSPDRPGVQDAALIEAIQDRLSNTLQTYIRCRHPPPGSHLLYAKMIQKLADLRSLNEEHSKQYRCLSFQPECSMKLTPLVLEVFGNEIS
Retinoic acid receptor RXR-alpha (Homo sapiens), sequence (P19793 whole entry, looked up): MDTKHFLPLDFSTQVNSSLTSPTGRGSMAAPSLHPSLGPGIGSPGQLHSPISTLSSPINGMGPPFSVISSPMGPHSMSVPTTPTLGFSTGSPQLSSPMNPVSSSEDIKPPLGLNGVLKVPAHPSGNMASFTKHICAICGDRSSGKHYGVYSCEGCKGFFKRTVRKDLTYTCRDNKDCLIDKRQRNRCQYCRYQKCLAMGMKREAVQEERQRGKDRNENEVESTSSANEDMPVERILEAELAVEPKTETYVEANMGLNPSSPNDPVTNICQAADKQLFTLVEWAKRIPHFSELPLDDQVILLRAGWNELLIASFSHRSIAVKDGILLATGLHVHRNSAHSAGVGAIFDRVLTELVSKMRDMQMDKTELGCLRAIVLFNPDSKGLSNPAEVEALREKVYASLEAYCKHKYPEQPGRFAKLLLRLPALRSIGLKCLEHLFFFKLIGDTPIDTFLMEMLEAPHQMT

[Ca+2]
not listed: [15] | [16] | [17] | [18] | [19]
inactive: all other assays above

CN(C)CCCCCCN(C)C
not listed: [1] | [2] | [3] | [7] | [19]
inactive: all other assays above

C[N+]12CCC(CC1)C(OC(=O)C(O)(c1ccccc1)c1ccccc1)C2 (stereo not given)
not listed: [1] | [2] | [3] | [17]
inactive: all other assays above

O=S(=O)(O)c1cc(O)c(O)c(S(=O)(=O)O)c1
not listed: [3] | [6] | [19]
inactive: all other assays above

CN(C)CCCN(C)CCCN(C)C
not listed: [1] | [2] | [5] | [6] | [13] | [14] | [16]
inactive: all other assays above

CC1OC1C1CCC2(C)OC2C1 (stereo not given)
not listed: [1] | [2] | [3] | [7] | [14] | [15] | [17]
inactive: all other assays above

CC1=NS(=O)(=O)c2cc(Cl)ccc2N1
not listed: [5] | [6] | [7] | [15] | [17]
inactive: all other assays above

CCCCCC(=O)OCCc1ccccc1
not listed: [1] | [3] | [15] | [17] | [19]
inactive: all other assays above

O=S(=O)(O)c1cccc2ccccc12
not listed: [2] | [5] | [6] | [13] | [15] | [16] | [17]
inactive: all other assays above

COc1ccnc(CS(=O)c2nc3cc(OC(F)F)ccc3[nH]2)c1OC (stereo not given)
not listed: [5] | [6] | [7] | [15] | [16] | [17]
inactive: all other assays above

CN(C)C(=O)Oc1ccc[n+](C)c1
not listed: [2] | [3] | [5] | [6] | [15] | [17]
inactive: all other assays above

CCCc1ncc(C[n+]2ccccc2C)c(N)n1
not listed: [1] | [2] | [3] | [18]
inactive: all other assays above

CCN1C=CN(C)C1C (stereo not given)
not listed: [2] | [5] | [6] | [15] | [17]
inactive: all other assays above

CC(C)NNC(=O)c1ccncc1
not listed: [2] | [13] | [15] | [17] | [18]
inactive: all other assays above

CCCOC(=O)CC
not listed: [3] | [6] | [14] | [15] | [16] | [17]
inactive: all other assays above

Cc1cccc(C)c1NC(=O)CC12CCCN1CCC2
not listed: [5] | [6] | [7] | [18]
inactive: all other assays above

CC1(C)[C@@H]2CC[C@@]1(C)[C@H](O)C2
not listed: [5] | [6] | [15] | [17]
inactive: all other assays above

c1coc(CNc2ncnc3nc[nH]c23)c1
not listed: [7] | [15] | [17]
inactive: all other assays above

O=C(O)CNC(=O)c1ccc(CO)o1
not listed: [2] | [5] | [6] | [15] | [17]
inactive: all other assays above

COCCOC[C@H](CC1(C(=O)NC2CCC(C(=O)O)CC2)CCCC1)C(=O)Oc1ccc2c(c1)CCC2 (stereo not given in full)
not listed: [6] | [14] | [15] | [17]
inactive: all other assays above
